In PubChem BioAssay AID651954 (NMMLSC, 2012):
In all, about 1,500 compounds went through this assay and about 160 (11%) were called active. Rule as the data show it: active = inhibition above about 60%; inactive = the rest. The list is a sample of the results.

Test: inhibitors of lytic granule exocytosis, confirmation, TALL-104 cells, flow cytometry, Cherry Pick01 (AID 651954);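 also: 0% = stimulated vehicle wells and 100% = unstimulated wells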
Conditions: LAMP-1 externalization, at 10 µM, active compounds read high, stimulated with PMA plus thapsigargin

Compound	inhibition
COc1ccc(-c2oc3ncnc(NCCCO)c3c2-c2ccc(OC)cc2)cc1	-0.03% (inactive)
COc1ccc(C2CC(c3cccs3)=NN2c2nc(C)c(C(C)=O)s2)cc1OC (stereo unspecified)	73.4% (active)
CC(C)Cn1cnc2c(SCc3ccc(Cl)cc3)nc(N)nc21	-12.1% (inactive)
CCCC(=O)Nc1nc2ccc(NC(=O)c3c(F)c(F)c(OC)c(F)c3F)cc2s1	-1.52% (inactive)
COc1cccc(COc2ccc(N(C)S(=O)(=O)c3ccccc3)cc2)c1	-7.06% (inactive)
O=C(NCc1ccccc1)C(c1ccccc1)N(C(=O)c1csnn1)c1ccc(F)cc1 (stereo unspecified)	-12.2% (inactive)
COc1cccc(CN(C)CC(O)COC(c2ccccc2)c2ccccc2C)c1 (stereo unspecified)	-4.22% (inactive)
Oc1ccccc1-c1cc(-c2ccc(Cl)cc2)n[nH]1	-11.6% (inactive)
COc1cccc(CN(C)CC2CCCN(CCc3ccc(Cl)cc3)C2)c1OC (stereo unspecified)	-10.6% (inactive)
COc1cccc(NC(=O)C2C(c3ccccc3)C2(Cl)Cl)c1 (stereo unspecified)	0.14% (inactive)
O=C(Nc1ccccc1)c1cccnc1Nc1ccccc1	-4% (inactive)
CCc1ccc(-c2cc3c(=O)n(CC(=O)NCCCN4CCN(Cc5ccccc5)CC4)nc(C)n3n2)cc1	34.9% (inactive)
CN1CCN(C2Cc3ccc(Cl)cc3Sc3ccc(F)cc32)CC1 (stereo unspecified)	15% (inactive)
CCCCC[C@H](C)N1C[C@@H](COCc2ccccc2)Oc2cc(N3CC[C@@H](N(C)C)C3)ccc2S1(=O)=O	16.6% (inactive)
COc1ccc(CC(N)c2csc(NC(=O)Nc3ccc(C(C)C)cc3)n2)cc1 (stereo unspecified)	11.2% (inactive)
Cc1ccccc1CN1C[C@@H]2C[C@@H](c3cn(C)nc3-c3ccccc3)N3CCC[C@@]23C1=O	-13.4% (inactive)
COc1ccccc1N1CCN(c2ncnc3sc(C)c(-c4ccccc4)c23)CC1	-3.66% (inactive)
CCCCc1ccc(NC(=S)NCCCN2CCOCC2)cc1	-11.7% (inactive)
COc1ccccc1C1=Nc2cccc3cccc(c23)N1	-15.4% (inactive)
Cc1oc(-c2ccccc2Cl)[n+]([O-])c1C	-3.08% (inactive)
COc1ccc(CCNC(=O)C2CC3Cn4c(nc5cc(C)c(C)cc54)C3N2C)cc1 (stereo unspecified)	-13.9% (inactive)
CC(CC(=O)Nc1cc(C(F)(F)F)ccc1Cl)c1ccccc1 (stereo unspecified)	0.82% (inactive)

Compound	inhibition
Nc1c(C(=O)c2cccs2)sc2nsc(SCCN3CCCCC3)c12	22% (inactive)
COc1ccc2sc(-c3ccc(N(C)C)cc3)c(-c3ccc4cc[nH]c4c3)c2c1	-13.7% (inactive)
CS(=O)(=O)N(CC(O)Cn1c2ccccc2c2ccccc21)c1cccc2ccccc12 (stereo unspecified)	5.69% (inactive)
Cc1cccc2sc(N(CCCN(C)C)C(=O)CCS(=O)(=O)c3ccccc3)nc12	7.86% (inactive)
CCCC(C(=O)n1nc(C)cc1C)C(NS(=O)(=O)c1ccc(C)cc1)c1ccccc1 (stereo unspecified)	1.32% (inactive)
O=S(=O)(c1ccccc1)N(Cc1cccc(F)c1)c1ccccc1	-7.22% (inactive)
Cc1cccc(-c2nc3ccc(C(=O)NCCN4CCN(C)CC4)cc3nc2-c2cccc(C)c2)c1	2.79% (inactive)
COc1ccc(-c2cc(C(=O)N(C)Cc3ccccc3)c3ccccc3n2)cc1	-6.15% (inactive)
COC(=O)[C@H](Cc1ccccc1)NC(=O)[C@@H]1C[C@H]1[C@@H](NC(=O)OCc1ccccc1)c1ccccc1	48% (inactive)
CCOC(=O)C1(CCOc2ccccc2)CCN(Cc2cc(OC)c(O)cc2Cl)CC1	-6.73% (inactive)
O=C(COc1ccc(Cl)cc1)N1CCN(c2cccc(C(F)(F)F)c2)CC1	5.85% (inactive)
O=C(Nc1ccc(Cl)cc1)Nc1nnc(/C=C/c2ccccc2)s1	-2.86% (inactive)
Cc1cccc(N(CC(=O)Nc2ccc(-c3nc4ccc(C)cc4s3)cc2)S(C)(=O)=O)c1	29% (inactive)
CCOC(=O)C1(C)CCCN(C(=O)c2ccc(F)c(Cl)c2)C1 (stereo unspecified)	-12.7% (inactive)
COc1ccc(-c2csc(Nc3ccc(O)cc3)n2)cc1	-6.12% (inactive)
COc1ccc(OC)c(NC(=O)CN(C)CCOc2ccc(Br)cc2)c1	-14.9% (inactive)
C=CCn1c(SCc2csc(C)n2)nc2scc(-c3ccc(C)o3)c2c1=O	-12.8% (inactive)
COc1ccc(-c2cc(NC=O)c3ncc(-c4ccccc4)n3c2)cc1OC	80.3% (active)
CS(=O)(=O)N(Cc1ccc(Cl)cc1)c1ccc(C(=O)NCCSCc2ccco2)cc1	17.9% (inactive)
COc1ccc(Oc2cn[nH]c2-c2ccc(OC)cc2O)cc1	-11.7% (inactive)
CN(C)CCNC(=O)c1ccc(-c2cn3c(-c4ccc(Oc5ccccc5)cc4)cnc3cn2)cc1	87.2% (active)
Cc1cnc(C(=O)OCc2c(C)cc(C(C)(C)C)cc2C)cn1	-3.52% (inactive)

Compound	inhibition
CCOc1ccc(Cl)cc1-c1cc(C(=O)NCc2cccs2)[nH]n1	66.4% (active)
Cc1ccc(NC(=O)c2cc(-c3ccc(C)o3)nc3ccccc23)nc1	-10.9% (inactive)
CN(c1ccccc1)S(=O)(=O)c1ccc(C(=O)NCCc2ccccc2)cc1	-3.54% (inactive)
O=S(=O)(Nc1ccc(O)c2ccccc12)c1ccc(OC(F)(F)F)cc1	-11.4% (inactive)
OCCNc1nc(Nc2ccc(Cl)c(Cl)c2)nc2ccccc12	-11.3% (inactive)
Brc1ccccc1C1Nc2cccc3cccc(c23)N1	106% (active)
COc1ccccc1CN1CCN(C(c2ccccc2)c2ccccc2)CC1	-12.1% (inactive)
CCN1C(=O)[C@H]2[C@@H](c3ccc(-c4ccc(F)cc4)cc3)N[C@@](Cc3ccccc3)(C(=O)OC)[C@H]2C1=O	-2.41% (inactive)
CCOC(=O)C1(CCOc2ccccc2)CCN(Cc2ccc(C#CCCO)cc2)CC1	-4.45% (inactive)
COc1ccc(CCNCc2c(-c3ccccc3)n(C)c3ccccc23)cc1	6.74% (inactive)
CC1CCN(c2ccc([N+](=O)[O-])cc2C(N)=O)CC1	-4.56% (inactive)
COc1cccc(CNc2nc(NCc3ccccc3OC)nc3ccsc23)c1	35.8% (inactive)
Cc1nc(-c2ccc(Cl)cc2)sc1C1(C)CC(c2ccc(Br)cc2)=NO1 (stereo unspecified)	-3.75% (inactive)
CC(C)c1ccccc1OCC(O)CN(CC(O)COc1cccc2ccccc12)C(C)C (stereo unspecified)	87.3% (active)
O=C(NC(=O)c1ccccc1N1CCCCC1)Nc1ccc(Br)cc1	-13.3% (inactive)
Cc1cccc(N2CCC(NCc3c(C(=O)N4CCCCC4)nc4c(C)cccn34)CC2)c1	-4.45% (inactive)
Cc1ccc(-c2ccnc3nc(Sc4ncc(C(F)(F)F)cc4Cl)nn23)cc1	-4.56% (inactive)
Cn1sc(=O)c2cc(S(=O)(=O)NC3CC3)ccc21	79.8% (active)
COc1cccc(CNc2nc(C(F)(F)F)nc3ccccc23)c1	-14.3% (inactive)
CC(=O)C[C@@H](O)CC(=O)[C@H]1OC(=O)CCCCCCc2ccccc21	-13.1% (inactive)
CC(=O)Nc1ccc(-c2csc(NC(=O)Nc3ccccc3)n2)cc1	55.2% (inactive)
COc1ccc(-c2cn[nH]c2-c2ccc(OC)cc2)cc1	2.16% (inactive)
